Assay outcomes: PubChem BioAssay, NMMLSC
In the library only some 1.1% were active in any assay of this set; here they are far more common.
CIT2-GFP yeast = modulators of CIT2-GFP expression in yeast, primary screen, S. cerevisiae, GFP fusion, multiplex flow cytometry, MLPCN library | S. cerevisiae CIT2-GFP strain, 3 h; 100 means same as DMSO wells | GFP response vs DMSO, % at 10 µM | actives 0.065% (n = 320,000) | AID 2029, 2009;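 active = GFP response relative to DMSO above a set limit, near the screen mean plus 3 SD, cut at about 150% in these data; inconclusive = Fewer than 70 cells measured for a yeast strain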;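 also: ratio of well median GFP fluorescence to mean of DMSO wells on the plate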
RPL19A TOR yeast = RPL19A-GFP expression modulators in yeast, primary screen, cell-based, S. cerevisiae, multiplex flow cytometry, MLPCN; S. cerevisiae RPL19A-GFP strain, 3 h; active compounds read low; percent response vs DMSO, % at 10 µM; actives 0.3% (n = 330,000); AID 2025, 2009;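 active = percent response vs DMSO below 50%; inconclusive = fewer than 70 events counted for the yeast strain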;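 also: median channel GFP fluorescence of the barcoded RPL19A-GFP strain; ratio of sample median GFP to plate DMSO average so 100% = DMSO; lower means less RPL19A-GFP as with rapamycin TOR inhibition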
VLA-4 inh = inhibition in human VLA-4 binding assay, primary screen, VLA-4 allosteric modulator project, MLPCN library, flow cytometry, VLA-4 expressing cells. Integrin alpha-4 (Homo sapiens), P13612. inhibition, % (about 7 µM as worked out from the volumes in the protocol). ligand binding flow cytometry. AID 2557, 2010. actives 0.2% (n = 330,000); in the data active = inhibition above about 50%
MEP2 TOR yeast = modulators of MEP2-GFP levels in yeast, primary screen, S. cerevisiae, multiplex flow cytometry, MLPCN library | GFP response vs DMSO, % at 10 µM | actives 0.51% (n = 330,000) | S. cerevisiae MEP2-GFP strain, 3 h; 100% = DMSO control level | AID 2016, 2009;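 active = GFP response versus DMSO above a set limit, roughly screen mean plus 3 SD, cut at about 180% in these data; inconclusive = fewer than 70 cells counted for a yeast strain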;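 also: median GFP fluorescence of the barcode-gated MEP2-GFP cells per well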
LAP4-GFP MLPCN = modulators of LAP4-GFP expression in yeast, primary screen, S. cerevisiae, multiplex flow cytometry, MLPCN library; actives 0.34% (n = 320,000); GFP response vs DMSO, % at 10 µM; 3 h; median GFP as percent of DMSO wells;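 active = GFP response vs DMSO above a set limit, about the screen mean plus 3 SD, cut at about 150% in these data; inconclusive = under 70 cell events counted for the yeast strain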
AGP1 TOR yeast = modulators of AGP1-GFP expression in yeast TOR pathway, primary screen, cell-based, multiplex flow cytometry, S. cerevisiae, MLPCN library. actives 0.02% (n = 320,000). AID 2066, 2009. 3 h; GFP as percent of DMSO wells. GFP response vs DMSO, % at 10 µM;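 active = GFP response relative to DMSO above a set limit, near screen average plus 3 SD, cut at about 150% in these data; inconclusive = fewer than 70 cells counted for the yeast strain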;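 also: median GFP channel fluorescence of the gated AGP1 strain per well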
* marks the source's active call; other numbers are inactive results; i = inactive; ? = inconclusive; · = no result given; [ ] = dose if it differs, or a comment.

SMILES	CIT2-GFP yeast	RPL19A TOR yeast	VLA-4 inh	MEP2 TOR yeast	LAP4-GFP MLPCN	AGP1 TOR yeast
CN(C)c1cc[n+](CC(=O)Nc2ccc(Cl)c([N+](=O)[O-])c2)cc1	?	42*[may fluoresce violet]	0	191*[may fluoresce violet]	77	?
COc1ccc(C(=O)C2CCCN(C(=O)c3cccs3)C2)cc1F (stereo not drawn)	72	87	-3	86	167*	81
CC[n+]1c(/C=C/Nc2ccccc2)oc2ccc(OC)cc21	101	97	i	106	103	108
O=C(CSc1nnc(-c2ccccn2)n1Cc1ccccc1)N1CCOCC1	131	82	42	511*	167*	124
O=C(/C=C(\O)c1ccccc1)C(=O)NNC(=O)c1ccccc1[N+](=O)[O-]	?	63	-4	202*[may fluoresce violet]	96	12
C[C@H](CO)N1C[C@H](C)[C@@H](CN(C)S(=O)(=O)c2ccc(F)cc2)Oc2ccc(NC(=O)C3CCCCC3)cc2C1=O	103	98	-11	101	91	90
CCOc1ccc(CNC(=O)CCn2c(=O)oc3ccccc32)cc1OC	96	103	0	96	99	104
COC1=C(Nc2ccccc2OC)C(=O)c2ccccc2C1=O	91	98	14	98	109	100
CC(C)C[C@@H](CSc1ccccc1)N1CCN(CC(C)C)CCC1=O	?	37*[may fluoresce violet]	28	341*[may fluoresce violet]	107	?
CCOC(=O)C1CCN(S(=O)(=O)c2c(Cl)ccc3nonc23)CC1	81	105	8	114	151*	100
Cc1ccc2cc3cc(C(=O)NC4CCCCC4)oc3nc2c1	?	29*[may fluoresce violet]	11	126	86	?
Cc1cc(=O)oc2c(CN3CCN(CCO)CC3)c(O)ccc12	102	101	5	101	101	103
Cc1ccc(-c2nc(C=Nc3ccccc3)c(O)o2)cc1	90	103	18	101	113	98
O=C(COC(=O)c1ccccc1O)NCCc1c[nH]c2ccccc12	95	100	2	100	106	101
CCN(CC)CCN(C(=O)c1ccc2c(c1)CCCC2)c1nc2cc(OC)c(OC)cc2s1	117	114	7	125	154*	129
COc1ccc(C(=O)Nc2ccccc2C(=O)Nc2cccnc2)cc1	90	97	8	99	94	98
CC1(C)CC2CC(C)(CN2S(=O)(=O)c2ccccc2[N+](=O)[O-])C1 (stereo not drawn)	93	93	-2	101	96	91
CCOC(=O)c1cc2c(=O)n3ccccc3nc2n(C(C)C)c1=NC(=O)c1ccco1	?	35*[may fluoresce violet]	5	257*[may fluoresce violet]	93	21
COc1ccc2cc(CCOC3CCCCO3)ncc2c1 (stereo not drawn)	92	99	17	97	92	99
COC(=O)c1ccc(C(=S)N2CCOCC2)cc1	106	102	-6	97	90	102
CCOC(=O)c1cc2ccc(OC)c(OC)c2c(=O)s1	?	57	10	211*[may fluoresce violet]	106	·
Cc1cc(C(=O)Nc2ccc(F)cc2)c2ccccc2n1	102	96	-1	100	94	98
C=CC[C@@H](CC(=O)NCCO)C(=O)NCCOC(=O)[C@@H](CC=C)Cc1ccc(F)cc1	90	90	-14	90	84	90
CCCN1C[C@H](CSC)C[C@@H]2c3cccc4[nH]cc(c34)C[C@H]21	?	34*[may fluoresce violet]	-7	203*[may fluoresce violet]	83	?
C/C(=N\NC(=O)Cc1ccc([N+](=O)[O-])cc1)c1cccnc1	151*	99	4	165	79	122
SMILES	CIT2-GFP yeast	RPL19A TOR yeast	VLA-4 inh	MEP2 TOR yeast	LAP4-GFP MLPCN	AGP1 TOR yeast
CCN1C(=O)/C(=C\N2CCN(C)CC2)SC1=S	?	42*[may fluoresce violet]	-2	332*[may fluoresce violet]	87	?
O=C(COc1ccccc1)N(Cc1ccccc1)c1nc(-c2ccccc2)cs1	107	100	3	100	78	86
O=C(CCNS(=O)(=O)c1ccccc1F)NC1CCCCCC1	96	97	23	93	99	99
C=CCn1c(=N)c(C(=O)NCCCOC)cc2c(=O)n3cc(C)ccc3nc21	?	34*[may fluoresce violet]	-2	775*[may fluoresce violet]	247*[may fluoresce violet]	?
CCOc1cc(/C=C2\N=C(C)OC2=O)cc(Br)c1OCC(=O)OC	99	99	2	98	188*	88
CC(C)(C)NC(=O)C1CCN(S(=O)(=O)c2cccc3nsnc23)CC1	112	109	10	105	103	111
O=C(O)Cc1ccc2ccc3ccccc3c2c1	95	76	3	101	158*	112
O=C(/C=C/c1cccs1)N1CCCC1	94	97	17	98	94	100
Cc1cccc(N2CC(C(=O)Nc3ccc(S(=O)(=O)N4CCOCC4)cc3)CC2=O)c1C (stereo not drawn)	?	63	-4	258*[may fluoresce violet]	87	13
O=[n+]1c2c(n([O-])c3cc(F)c(N4CCCC4)cc31)CCCC2	?	34*[may fluoresce violet]	-4	229*[may fluoresce violet]	89	?
O=C(Nc1ncnc2sc3c(c12)CCCCC3)c1ccco1	?	95	-25	184*[may fluoresce violet]	105	82
O=C(Nc1ccccc1N1CCOCC1)c1ccc(N2CCOCC2)c([N+](=O)[O-])c1	102	98	-6	101	103	102
Cc1ccc(-c2cc(C(=O)NCCN3CCOCC3)c3ccccc3n2)o1	111	107	-10	105	102	106
COc1ccc2nc(C)cc(Nc3ccc(C(=O)O)cc3)c2c1	?	61	-3	237*[may fluoresce violet]	54	?
CCN1C(=O)/C(=C\N2CCN(c3ccc(F)cc3)CC2)SC1=S	96	100	-7	96	98	94
COc1cccc(CNS(=O)(=O)/C=C/c2ccc3c(c2)OCO3)c1	?	62	8	176*[may fluoresce violet]	64	?
O=C(CSc1ccccn1)N/N=C/c1cc([N+](=O)[O-])ccc1O	?	45*[may fluoresce violet]	-7	277*[may fluoresce violet]	79	?
CC(=O)c1cc2c(cc1NS(=O)(=O)c1ccccc1C)OCO2	97	99	4	101	92	92
CC/C(=C\c1oc2cc3ccccc3cc2[n+]1CC)Nc1ccccc1	?	82	i	629*[may fluoresce violet]	257*[may fluoresce violet]	43
O=C(Cc1cccs1)NNC(=S)NCc1ccc(Cl)cc1	103	92	-10	92	96	98
